The text below walks through data of the supplement of paper PMC6555819.

This assay deals with VDR:RXRa (NR concentration 270 nM, RXRa partner concentration 90 nM). In words: PBM binding z-score (relative to random genomic background probes); higher = stronger binding; sequences stand for … in GC…GCGATTGACAGCGTAGAATGAAGG
The method, then:
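Protein-binding microarray (Agilent 4x180K custom design, double-stranded 60-nt probes: 5' GC cap, 34-nt variable region, 24-nt constant primer region; full probe sequence given). Purified or IVT nuclear receptor:RXRα heterodimers (3:1 NR:RXRα, mostly 270:90 nM) or homodimers were incubated for 1 h in PBS with 2% milk and no ligand, then detected with Alexa488 antibodies. Fluorescence from o1-orientation probes (~5 replicates averaged) was converted to z-scores against 500 random hg19 background probes. Variable regions are seed direct-repeat (DR0–DR5) sites, all their single-nucleotide variants and half-site ablations.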
For GATACAGGGTCACGGCCAGAGTACGCGTATTGAT, the PBM binding z-score turned out to be 5.4.

In turn, TCTCGGAGGACCCGAAGGTCAGAGCTTTCCAGAG came in with a PBM binding z-score of 0.636.

CCTGTTAGGTCAATGGTCAGCTAAAGCAGCTCGC: the PBM binding z-score worked out at 1.54.

The sequence CCTACTGGGCTAAGGTCATTGATCAGTCAAAGCA displayed a PBM binding z-score of 3.39.

Turning to CCTGCTAGGTTATGGTCAGCTAATCTACAGTATG, the PBM binding z-score is -0.216.

Consider CCTTACGGGTCAAGGTGATAGCACGGGTGGTACG, for which the PBM binding z-score amounted to 2.92.

In the case of GGAACGAGGGCATTCAAGTTGATAGCATGGCGAT, the PBM binding z-score came to 3.02.

The sequence CTCGAAAGGTCGTGCTCAGGTGAGTAAACCAAAC registered a PBM binding z-score of 2.99.

Sequence TCAGACAGGTGAAGGTCACTCAGGTACGCAGTCG showed a PBM binding z-score of 4.18.

The sequence ACTCGGAGTACAAAGGTCAGAGCTACGCCAGTGA showed a PBM binding z-score of 3.59.

Sequence TCTTGAAGATCAACAGGAGGTTAAGAAAGATCGA displayed a PBM binding z-score of 0.872.

Regarding GCTTGTAGATCAAGGTTAAGAAAGACTAAGCTAA, the PBM binding z-score amounted to 0.156.

For the sequence ATATGTCGGTTATCGGGTCATTCAGTTTGCGCAT, the PBM binding z-score came out at 4.84.

As to TCATATAGGTAAAGGTGAAAGTGGAACGATATGA, the PBM binding z-score amounted to 1.05.

ACCGAAAGGTCGTGAGGTGAGTATACAGAAAGGC: the PBM binding z-score was 3.62.

Sequence CGTCCAAGGTCAATGCTAGGTCAGTGCAAGCATT yielded a PBM binding z-score of 4.95.

As for CCGACTGGGGCAGAAACGTTACCATACCATCCGG, the PBM binding z-score was -0.901.

The sequence GGCACGAGGGCAAAGTTGATAGCATCTGTCGACG returned a PBM binding z-score of 1.23.

Turning to ATATGTAGGTTATCGGGTCATTCGGTTTGCGCAT, the PBM binding z-score is 5.19.

With ACTAGCAGGCCAAGTTAGGGTCACTCAAACAAAG, the PBM binding z-score was found to be 3.15.

Take TAGCCTAGGTTAGATCGGGCCAGTATACGCTATA: the PBM binding z-score is -0.4.

ATCTCTAGGTAACCAGGTTCAGTGAATGCCGAAC: the PBM binding z-score was 4.05.

GGTTGTAGATCAAGGTTAAGAAAGACTAAGCTAA returned a PBM binding z-score of 0.833.

As to TTACCAAGTTGAGCTGAGGTCGTTGATCCAACTC, the PBM binding z-score worked out at 2.7.

GATACAGGGTCAAGGCGAGAGTACGCGTATTGAT showed a PBM binding z-score of 4.4.

TCACCAAGGTGAAGGTCGTTGATCCCTCTGTAGA displayed a PBM binding z-score of 1.34.

Take TGTATGAGGTTATAAGATCAGGGAACGTTGCAAA: the PBM binding z-score was 1.26.

The sequence TCTATTACTTGATTAGGGCAACCGAAACAGCGGA came in with a PBM binding z-score of 0.676.

Take ATCTCTTGGTAAAGTTCAGTGAAAGATCGATAGA: the PBM binding z-score stood at 1.6.

Sequence ATCGAAAGGTCGTGATGTGAGTATACAGAAAGGC came in with a PBM binding z-score of 2.98.

Take GCATATAGGTAATACAAGGTGAACGTCCGATTGT: the PBM binding z-score is 0.043.

ACAGACAGGTGATGAAGGTAACTCTGGCTATCAT had a PBM binding z-score of 0.00307.

Take ACAGACAGGTGAGTGAAGGTATCTCAGCTGGACG: the PBM binding z-score is -0.617.

Sequence ATAATGAGGTTAAGATCAGGGAAACAGAATACAT gave a PBM binding z-score of 1.6.

For the sequence ACTCGAAGGACAAAGGTCAGAGCTACGCCAGTGA, the PBM binding z-score was determined as 2.96.

The sequence CCATACGGGTCAAGGTTATAGCACGGGTGGTACG had a PBM binding z-score of 3.11.

Consider TAGCGTAGGTCATTGGGCCAGTATAGTACGCATC, for which the PBM binding z-score stood at 2.41.

For the sequence CGTGCAAGGTCATAGGAGGTCAGTGAAGACAGAT, the PBM binding z-score amounted to 6.87.

TCTAGTTGGTAACGGAGGTCACACACGACGGGTA had a PBM binding z-score of 3.8.

Sequence ATCTCTAGGTAAAAGTTCGGTGAATCCCGAGGAT returned a PBM binding z-score of 0.449.
